# Screens from PubChem BioAssay.
# D1 agonist – human D1 receptor agonism. actives 1% (n = 360,000). HEK293 T-REx D1 cells, calcium flux, agonist mode. activation, % at 2 µM. P21728; further: 0% is about no effect
# Target sequence (P21728 whole entry, looked up): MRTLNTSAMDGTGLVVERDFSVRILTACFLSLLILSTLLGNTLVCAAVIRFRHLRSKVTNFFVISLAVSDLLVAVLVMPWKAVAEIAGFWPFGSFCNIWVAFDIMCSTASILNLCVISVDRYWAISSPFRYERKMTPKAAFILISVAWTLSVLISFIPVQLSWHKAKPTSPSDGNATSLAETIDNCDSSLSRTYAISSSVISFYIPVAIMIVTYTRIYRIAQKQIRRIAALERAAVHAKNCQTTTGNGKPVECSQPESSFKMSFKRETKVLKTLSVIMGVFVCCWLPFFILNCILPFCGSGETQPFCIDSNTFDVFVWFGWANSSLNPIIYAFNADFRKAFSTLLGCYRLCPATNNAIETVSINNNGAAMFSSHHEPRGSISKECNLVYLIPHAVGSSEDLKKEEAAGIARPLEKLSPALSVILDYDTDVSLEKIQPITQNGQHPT
#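 Agonism was scored from calcium flux recorded over 180 s (1 read/s) after pintool compound addition, following a 10-cycle baseline. Cells were inducible force-coupled HEK293 TREx D1, plated overnight at 30 C and loaded with no-wash calcium dye.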
# D1 antag – blocks dopamine activation of the human D1 receptor; P21728; HEK293 TREx D1 cells, calcium flux, dopamine EC80; stronger effect = lower value; activity change, negative = inhibition, % at 10 µM; actives 3.2% (n = 360,000); in the data active means activity change below about -30%; further: on the % scale 0 is the no-effect control and ±100 the full control effect
#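 After overnight tetracycline induction at 30 C, force-coupled D1 HEK293 cells took up a no-wash calcium dye at room temperature. Compounds were added and monitored 180 s, and the response to EC80 dopamine was then recorded.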
# TRHR ag – activates the human TRH receptor. TRHR cells, calcium flux fluo-8, FDSS agonist mode. activation, % at 2 µM. actives 0.18% (n = 360,000); further: 0% is about no effect
#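 TRHR-expressing cells loaded with fluo-8 calcium dye; 23 nL library compound pin-transferred, kinetic FDSS fluorescence (Ex 480/Em 530) recorded about 180 s for agonist-induced calcium release, before a 10 nM TRH EC20 addition for potentiator mode.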
# TRHR enhancer – TRH receptor (human) allosteric enhancement | enhancement, % at 2 µM | P34981 | TRHR cells, fluo-8 calcium fluorescence, EC20 TRH enhancement | actives 0.66% (n = 360,000) | AID 493056; in the data active means enhancement above about 30%; further: 0% is about no effect
#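 Enhancer read-out: after compound pinning and an initial kinetic agonist-mode read, an EC20 of TRH (10 nM final) was injected and fluo-8 calcium signal (Ex 480/Em 530) followed at 1 s/cycle for 100 cycles in TRHR-expressing cells.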
# D1 potentiator – potentiators of human D1 dopamine receptor; P21728; HEK293 TREx D1 cells, calcium flux, dopamine EC20 potentiation; potentiation, % at 10 µM; actives 0.036% (n = 360,000); AID 504651; in the data active means potentiation above about 30%; further: 0% is about no effect
# An asterisk follows results filed as active. This is a sample that favours compounds with a hit; in the whole collection about 4.7% have one here. Unless noted, no stated cut-off is given here; in the data, active means activation above about 30%; inactive means the rest.
SMILES,D1 agonist,D1 antag,TRHR ag,TRHR enhancer,D1 potentiator
CC(C)[C@H](NC(=O)OCc1ccccc1)C(=O)OCC(=O)N1CCN(c2ccc(F)cc2)CC1,6,-65*,-1,2,-2
Clc1ccc(OCCN2CCOCC2)cc1,5,-21,0,36*,1
Cc1ccc(NC(=O)C2CCN(S(=O)(=O)c3ccc(N4CCCC4=O)cc3)CC2)cc1Cl,12,-71*,0,-10,-10
C=CCOC(=O)C1=C(C)NC(=O)NC1/C=C/c1ccccc1 (centres undefined),1,-31*,0,4,-4
CCOc1ccccc1NC(=O)CSc1c2c(nc3ccc(Cl)cc13)CCCC2,2,11,8,1,6
COc1ccc([N+](=O)[O-])cc1COc1ccc2c(-c3ccccc3)cc(=O)oc2c1,5,-33*,1,-4,-14
COc1ccc(NC(=O)c2cc(OC)c(OC)c(OC)c2Br)cc1OC,3,-11,0,39*,-5
COc1ccccc1NS(=O)(=O)c1cc(NC(=O)CN2C(=O)NC3(CCCC3)C2=O)ccc1C,7,-2,0,-1,-5
O=C(c1ccccc1)c1ccc(OCCCN2CCCC2)cc1,9,19,1,6,-2
CN1/C(=C\C=C2/SC(=S)N(CC(=O)O)C2=O)C(C)(C)c2ccccc21,182*,-26,112*,-21,-10
CC(=O)N1CCC2(CC1)CC(=O)c1cc(OCC(=O)N3CCOCC3)ccc1O2,2,-38*,3,5,-8
c1ccc(COc2ccc(OCCCNC3CCCC3)cc2)cc1,35*,-26,3,0,1
COC(=O)C1Cc2c([nH]c3ccccc23)C2(CCN(Cc3ccccc3)CC2)N1 (centres undefined),58*,-39*,4,-4,-4
CN(C)CCCN(C(=O)c1ccc(S(=O)(=O)N2CCc3ccccc32)cc1)c1nc2c(Cl)cccc2s1,5,-3,1,8,2
Cc1ccc2[nH]c(-c3ccccc3)cc(=O)c2c1,-1,-18,0,-2,-5
COc1ccc(OC)c(/C=N\NC(=O)CSc2nnc(CCCc3ccc(OC)c(C)c3)o2)c1,2,-5,0,0,0
O=C(/C=C/c1ccc(Cl)cc1Cl)NC(=S)Nc1ccc(CN2CCOCC2)cc1,2,-5,-1,3,-2
CCOc1cc(C=O)ccc1OCCSc1ccc(Cl)cc1,4,-37*,0,5,-1
O=C(O)CCC(=O)Nc1cccc(-c2csc(-c3ccccc3)n2)c1,3,-34*,0,0,-1
Cc1ccc2[nH]c(=O)c3cc(C(=O)NC4CCC(C)CC4)sc3c2c1 (centres undefined),1,-43*,0,0,-5
COc1ccc(NC(=O)Cn2cc(C(=O)c3ccco3)c3ccccc32)cc1,0,-87*,0,3,-5
CCOc1cccc(-c2cc(C(=O)Nc3ccon3)c3ccccc3n2)c1,-2,-5,0,2,-2
Cc1c(Cl)cccc1N1CC(c2nc3ccccc3n2Cc2ccccc2F)CC1=O (centres undefined),1,3,0,-7,-4
CC(=O)Nc1cc(C(N)=O)c(Cl)cc1Cl,2,-31*,1,-3,-9
Cc1ccc(CNC(=O)c2cnn(-c3cccc(C)c3)c2C2CCN(C(=O)OC(C)(C)C)CC2)cc1,2,-4,0,6,0
SMILES,D1 agonist,D1 antag,TRHR ag,TRHR enhancer,D1 potentiator
O=C(N/N=C/c1ccc(Cl)cc1Cl)c1cccc(N2CCCC2=O)c1,4,-6,0,30*,1
C#CCOCCOCCOCCNc1nc(N2CCOCC2)nc(N2CCN(C(=O)[C@H](CCCCN)n3cc([C@@H](N)C(C)CC)nn3)CC2)n1 (some centres undefined),6,-35*,1,2,-3
O=C(Nc1nnc(-c2ccncc2)o1)c1ccc2ccccc2c1,4,-20,-1,5,-1
Cc1sc2ncn(CC(=O)NCCCC(=O)N3CCN(Cc4ccc5c(c4)OCO5)CC3)c(=O)c2c1C,0,0,0,31*,-12
O=C(NC1CCN(Cc2ccccc2)C1)c1cc(S(=O)(=O)N2CCOCC2)ccc1Cl (centres undefined),2,-30*,1,0,-12
O=[N+]([O-])c1ccc(OCCCCN2CCc3ccccc3C2)cc1,8,-63*,1,-7,-8
O=C1c2ccccc2-c2onc3ccc(NCCCn4ccnc4)c1c23,208*,-14,112*,2,4
CCCCCC(O)(CCN1CCCCC1)c1ccc(OCC)cc1 (centres undefined),35*,-2,0,6,-1
CCc1c(C)sc2c1CCN(C(=O)Nc1ccc(F)c(Cl)c1)C2c1ccc(F)cc1 (centres undefined),7,-11,1,-3,-1
